Measurements as given in PubChem BioAssay (NCI).
Where “and” joins values, the source holds several entries; their conditions need not be identical. Equal values may be shown once. Compounds without any hit were thinned out: in the full panel of roughly 79,000, 15% have a hit. Calls of active or inactive are those of the source. Cut-off read from the data, not from the text of the source: active = growth inhibition above about 70%; inactive = the rest.

Assays:
[1] = NCI Yeast Anticancer Drug Screen. Data for the rad50 strain (AID 155);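 note: 0% = growth of vehicle-only cultures of the same strain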; settings: S. cerevisiae rad50 strain growth inhibition, hits give high values; at 50.0 µM unless noted
Method in brief: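 Compounds were tested on a yeast strain with an engineered DNA damage repair alteration; the reported value is growth inhibition normalised to vehicle treatment.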

[2] = NCI Yeast Anticancer Drug Screen. Data for the mec2-1 strain (AID 157); settings: S. cerevisiae mec2-1 strain, hits give high values; at 50.0 µM unless noted
Method in brief: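 Cells of the genetically defined mec2-1 yeast strain are incubated with test compound. Inhibition of growth is calculated against vehicle-treated controls.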

[3] = NCI Yeast Anticancer Drug Screen. Data for the sgs1 mgt1 strain (AID 161);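 note: 0% = growth of cultures given vehicle only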; settings: S. cerevisiae sgs1 mgt1 strain, hits give high values; at 50.0 µM unless noted
Method in brief: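 Genetically altered yeast, compound exposure, growth inhibition relative to vehicle.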

[4] = NCI Yeast Anticancer Drug Screen. Data for the cln2 rad14 strain (AID 165);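 note: 0% = growth equal to vehicle treated cultures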; settings: S. cerevisiae cln2 rad14 strain, hits give high values; at 50.0 µM unless noted
Method in brief: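 The screen exposed genetically defined yeast (cln2 rad14) to test compounds and scored growth inhibition relative to vehicle-treated controls.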

[5] = NCI Yeast Anticancer Drug Screen. Data for the bub3 strain (AID 167); settings: S. cerevisiae bub3 mutant strain, hits give high values; at 50.0 µM unless noted
Method in brief: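 Growth of a checkpoint-deficient yeast mutant is measured after compound exposure. Values represent inhibition relative to vehicle.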

[6] = NCI Yeast Anticancer Drug Screen. Data for the mlh1 rad18 strain (AID 175); settings: S. cerevisiae mlh1 rad18 strain growth inhibition, hits give high values; at 50.0 µM unless noted
Method in brief: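 Compound-treated yeast growth, normalised to vehicle controls. Strain bears defined DNA repair mutations.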

Measured: growth inhibition

CC1=Nc2cc(Cl)c(Cl)cc2N(C)/C1=C/C1=C(Cl)C(=O)c2cc3c(Cl)ccc(Cl)c3cc2C1=O
inactive: [1] -0.05% | [2] 8.75% | [3] 13.1% | [4] 25.1% | [5] -1.4% | [6] 20.8%

CCOc1c(N=Nc2cccc(Cl)c2)c(C)nn1C(N)=S
inactive: [1] 20.4% | [2] 3.35% | [3] 9.65% | [4] -25.1% | [5] -15.5% | [6] 19.4%

CS(=O)(=O)c1nc2[nH]cnc(=S)c2[nH]1
inactive: [1] 8% | [2] -8.2% | [3] -3.5% | [4] 10.9% | [5] 20.9% | [6] -7.1%

CC(=O)Nc1ccc(NCC(=O)Nn2cnc3ccc(S(=O)(=O)Nc4ccc(NC(C)=O)cc4)cc3c2=O)cc1
inactive: [1] 5.55% | [2] -18.1% | [3] 16.6% | [4] 20.9% | [5] -0.6% | [6] 6.95%

CCO/C=C(\C)CC1([N+](=O)[O-])C(=O)c2ccccc2C1=O
inactive: [1] 7.95% | [2] -4.75% | [3] 16.1% | [4] -3.75% | [5] 11.5% | [6] 15.8%

O=CNNc1nn2cnnc2c2ccccc12
inactive: [1] -1% | [2] 9.95% | [3] -6.55% | [4] 11.9% | [5] -16.6% | [6] 9.6%

CC(C)C1=CCC2C(=C1)CCC1C(C)(N=C=O)CCCC21C (stereo unspecified)
inactive: [1] -28.6% | [2] -10.1% | [3] -7.7% | [4] -51.8% | [5] 38.8% | [6] -4%

Cc1nc(C(Cl)(Cl)Cl)[nH]c(=O)c1SCCO
inactive: [1] 12.8% | [2] -15.7% | [3] -9.05% | [4] 10.1% | [5] -2.4% | [6] -6.35%

COC(=O)C1(C(C)C(=O)c2ccccc2)NC(=S)NC(=O)C1C#N (stereo unspecified)
inactive: [1] -6.1% | [2] -16.7% | [3] -35.2% | [4] -11.8% | [5] -14.4% | [6] -25.8%

O=c1[nH]c(C(F)(F)F)c([N+](=O)[O-])c(=O)[nH]1
inactive: [1] -40.9% | [2] -22.4% | [3] 1.6% | [4] -26.4% | [5] -1.9% | [6] -4.7%

CCCCCCCCCCCCNCCC(=O)O
inactive: [1] 25% | [2] -19% | [3] 42.1% | [4] 14.6% | [5] 50.5% | [6] 36.5%

COC(=O)C(=O)C(C(=O)OC)C(=O)C(=O)Nc1ccccc1C(N)=O (stereo unspecified)
inactive: [1] -33.5% | [2] -7.55% | [3] -25.6% | [4] -10.2% | [5] -27.9% | [6] -21.2%

O=C1CCCN(c2ccccc2)N1
inactive: [1] 24.4% | [2] 24.6% | [3] 3.3% | [4] 5.1% | [5] 31.9% | [6] -3.8%

CCOC(=O)c1ccc(-c2ccc(Cl)cc2)[nH]1
inactive: [1] -7.3% | [2] 0% | [3] -3% | [4] 2.45% | [5] 34% | [6] 3.2%

O=C1CSC(c2cc([N+](=O)[O-])ccc2Cl)N1c1nncs1 (stereo unspecified)
inactive: [1] 22.1% | [2] 15.6% | [3] 37.2% | [4] 19.1% | [5] 21.7% | [6] 28.4%

O=[N+]([O-])c1cccc(C2=NN(c3ccccc3)C3c4cc(Br)ccc4OCC23)c1 (stereo unspecified)
inactive: [1] -10.8% | [2] -18.4% | [3] -17.6% | [4] 2.45% | [5] 10.2% | [6] -31.7%

COC(=O)CC1CCS(=O)(=O)C1 (stereo unspecified)
inactive: [1] -6.6% | [2] 6.35% | [3] -5.7% | [4] -37.4% | [5] -4.4% | [6] 0%

CC1=CP(=O)(c2ccccc2)CC1 (stereo unspecified) (tested in a mixture with another compound)
inactive: [1] -12.2% | [2] -9.2% | [3] 6.2% | [4] -9.85% | [5] -10.4% | [6] 1.2%

C=C1[C@@H](O)C[C@@H]2C[C@@]3(C)[C@H](C(C)(C)C[C@@H]3O)C12O (stereo partly specified)
inactive: [1] -4.25% | [2] -17.5% | [3] -20.9% | [4] 5% | [5] -19% | [6] -20.2%

Cc1cc(C)c(S(=O)(=O)Oc2ccccc2)c(C)c1
inactive: [1] -14.9% | [2] -7.15% | [3] -8.5% | [4] 1.7% | [5] 11.8% | [6] -36.7%

S=c1c2[nH]cnc2ncn1CCSC1=NC=NC2=NC=NC21 (stereo unspecified)
inactive: [1] 27.8% | [2] -23.6% | [3] -26.9% | [4] -22.8% | [5] -55% | [6] -8.6%

COc1ccc(/C=N/N=C(/C(=O)c2ccc(OC)cc2)c2ccc(OC)cc2)cc1
inactive: [1] 32.6% | [2] 0.3% | [3] 11.8% | [4] 3.2% | [5] 2.2% | [6] 6.8%

CN(N=O)C(=O)NCCCCCNC(=O)N(C)N=O
inactive: [1] 7.6% | [2] 12.8% | [3] 14.1% | [4] -132% | [5] 10.5% | [6] -4.85%

CCOC(=O)c1c(C(=O)OCC)c2cccn2c2c1cnn2-c1ccccc1
inactive: [1] -0.85% | [2] 1.65% | [3] 5.1% | [4] 5.55% | [5] -20.8% | [6] -2.55%

CCC1CC(=O)c2ccccc2O1 (stereo unspecified)
inactive: [1] 0.65% | [2] 9.55% | [3] -20.4% | [4] -2.55% | [5] 5.4% | [6] 0.4%

CCCCOC/N=C(/N)NC#N
inactive: [1] 10.9% | [2] 2.15% | [3] -5.2% | [4] 28.6% | [5] -4.1% | [6] 17.7%

O=c1[nH]c(=O)n(C2CC(O)C(CO)O2)cc1C#Cc1c(F)c(F)c(F)c(F)c1F (stereo unspecified)
inactive: [1] -17.2% | [2] -11.7% | [3] -16.4% | [4] 11.8% | [5] -13.8% | [6] 2.2%

CCCC1([N+](=O)[O-])c2ccccc2-c2ccc([N+](=O)[O-])cc21 (stereo unspecified)
inactive: [1] 20.4% | [2] 7.9% | [3] 22.4% | [4] 11% | [5] 46.1% | [6] 49.7%

CC(=O)OCC1CCCC(C)C1COC(C)=O (stereo unspecified)
inactive: [1] 2% | [2] -8.7% | [3] -16.1% | [4] -24.1% | [5] 20.3% | [6] -2.95%

O=c1[nH]c(=O)n(C2OC(CO)C(O)C2O)c2ccccc12 (stereo unspecified)
inactive: [1] 8.3% | [2] -6.4% | [3] -8% | [4] -2% | [5] -5.45% | [6] 3.8%

O=C1NC(N/N=C\C(O)C(O)C(O)C(O)CO)=N/C1=C/c1ccc(Cl)cc1 (stereo unspecified)
inactive: [1] 28.1% and 32% | [2] 8.95% and 15.7% | [3] 1.45% and 10.8% | [4] -0.6% and 13.4% | [5] -0.2% and 6.45% | [6] 10.6% and 9.2%

COc1ccc(NC(=O)Nc2ccc(F)cc2)c(OC)c1
inactive: [1] 16.1% | [2] 4.9% | [3] 10.9% | [4] 13.9% | [5] 24.2% | [6] 7.45%

COC1OC(COS(=O)(=O)c2ccc(C)cc2)C(OS(=O)(=O)c2ccc(C)cc2)C(OS(=O)(=O)c2ccc(C)cc2)C1OS(=O)(=O)c1ccc(C)cc1 (stereo unspecified)
inactive: [1] -7.45% | [2] -16.5% | [3] -11.7% | [4] -8.6% | [5] 0.75% | [6] 18.6%

CCOC(=O)C(C#N)(CC(=O)OC)C(c1cccc2ccccc12)c1cccc2ccccc12 (stereo unspecified)
inactive: [1] 10.9% | [2] -12.7% | [3] 12.7% | [4] 21% | [5] -7.15% | [6] 13.8%

CN(C)N1C(=O)S/C(=C\c2ccc([N+](=O)[O-])cc2)C1=O
inactive: [1] -24.4% | [2] -14.3% | [3] 1.15% | [4] 6.3% | [5] -4.1% | [6] -16.2%

COCCCC(=O)CNC(C)C
inactive: [1] -5.05% | [2] -42.1% | [3] -8.75% | [4] -15.4% | [5] -21.1% | [6] -14.4%

CCCCCCCCCCCCN1CCCC(O)C1 (stereo unspecified)
active: [3] 74.4% | [5] 70.6% | [6] 78.1%
inactive: [1] 66.8% | [2] 60.8% | [4] 56.4%

COC(=O)[C@@H]1Cc2cc(O)c(O)cc2C2(CCN(C)CC2)O1
inactive: [1] -21.5% | [2] -22.8% | [3] -17.6% | [4] -12.2% | [5] -10.7% | [6] -29.1%

O=NC1C(Br)C2CC1C1C(Br)C(Br)CC21 (stereo unspecified)
inactive: [1] 4.45% | [2] 5.95% | [3] 13.3% | [4] 0.15% | [5] -1.2% | [6] 6.7%

CCOC(=O)c1[nH]c(=S)n(C)c1C(=O)OCC
inactive: [1] -12.9% | [2] 6.75% | [3] 29.1% | [4] -33% | [5] 8.1% | [6] 0.55%

C=C(NC(=O)C(=C)NC(=O)c1csc(C2=NC3c4csc(n4)C4NC(=O)c5csc(n5)C(C(C)(O)C(C)O)NC(=O)C5CSC(=N5)/C(=C/C)NC(=O)C(C(C)O)NC(=O)c5csc(n5)C3(CC2)NC(=O)C(C)NC(=O)C(=C)NC(=O)C(C)NC(=O)C(C(C)CC)NC2C=Cc3c(C(C)O)cc(nc3C2O)C(=O)OC4C)n1)C(N)=O (stereo unspecified)
inactive: [1] 11.9% and 15.1% | [2] 10.8% and -10.4% | [3] 13.8% and 18.1% | [4] 29.5% and 23.2% | [5] 34.2% and 32.5% | [6] 13.2% and 36.2%
